This is an account of results in PubChem BioAssay (Tox21).

Records with an inconclusive call do not appear. Calls of active or inactive are those of the source. Unless noted, calls follow the shape of the dose curve; as a rule, active = well fitted activation curve with a large enough effect; inconclusive = small, poorly fitted or top-dose-only effect; inactive = flat fitted curve, though single readings scatter.
% is scaled to controls: 0 for no effect and ±100 for the full control effect.

Peroxisome proliferator-activated receptor gamma (Homo sapiens), sequence (P37231 whole entry, looked up): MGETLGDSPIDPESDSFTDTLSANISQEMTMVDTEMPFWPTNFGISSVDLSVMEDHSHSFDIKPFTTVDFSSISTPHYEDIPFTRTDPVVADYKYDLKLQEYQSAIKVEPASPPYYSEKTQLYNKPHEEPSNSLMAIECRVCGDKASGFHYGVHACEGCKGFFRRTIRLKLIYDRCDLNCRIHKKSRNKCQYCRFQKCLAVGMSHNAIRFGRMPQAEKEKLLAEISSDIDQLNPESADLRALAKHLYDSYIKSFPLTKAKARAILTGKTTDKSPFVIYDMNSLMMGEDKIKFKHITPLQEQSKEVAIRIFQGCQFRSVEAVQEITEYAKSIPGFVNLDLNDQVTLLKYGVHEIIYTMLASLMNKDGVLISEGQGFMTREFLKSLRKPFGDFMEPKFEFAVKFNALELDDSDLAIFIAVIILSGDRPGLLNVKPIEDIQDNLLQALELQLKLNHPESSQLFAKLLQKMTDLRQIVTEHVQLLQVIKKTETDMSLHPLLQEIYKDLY

The first assay addresses Peroxisome proliferator-activated receptor gamma (Homo sapiens) (UniProt P37231). Kind of assay: qHTS assay to identify small molecule agonists of the peroxisome proliferator-activated receptor gamma (PPARg) signaling pathway (AID 743094; active = well fitted activation curve with a large enough effect in the signal ratio in the repeat runs, not every such curve was filed as active; the % refers to the signal ratio). To be noted: HEK293H PPARg-UAS-bla, beta-lactamase FRET ratio, 17 h; series mostly up to 57 µM; activation: at the top concentration. The gist of the method: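 Agonist activity was taken from a beta-lactamase reporter (FRET substrate, 1 h at room temperature) in HEK293H cells carrying a PPARg UAS-bla construct. Compounds in DMSO were incubated 17 h at 37C after a 5 h cell pre-incubation.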
With `CC(C)N1CCN(c2ccc(OC[C@H]3CO[C@](Cn4cncn4)(c4ccc(Cl)cc4Cl)O3)cc2)CC1`, the “activation” value was 0.116% [at 26.2 µM] (inactive).
With `CN1[C@@H]2CC[C@H]1CC(OC(c1ccccc1)c1ccccc1)C2` (stereo not given in full), the Potency result was “inactive”.
Turning to `C[C@H]1C[C@H]2[C@@H]3CCC4=CC(=O)C=C[C@]4(C)[C@@]3(F)[C@@H](O)C[C@]2(C)[C@@]1(O)C(=O)CCl`, the “activation” value was -12.9% (inactive).
Still for that read-out and setting: for `COc1cc(NCCCC(C)N)c2ncccc2c1` (stereo not given) the value was -1.93% (inactive); for `O=C(O)c1cc2ccccc2c(Cc2c(O)c(C(=O)O)cc3ccccc23)c1O`, -8.6% (inactive).
On the same count and under the same terms, in the case of `COc1ccc(C(=O)Nc2ccccc2CCC2CCCCN2C)cc1` (stereo not given) it was -6.05% (inactive); in that of `O=C(Nc1ccc(/C=C/c2ccc(NC(=O)c3cc(S(=O)(=O)O)c4cccnc4c3O)cc2S(=O)(=O)O)c(S(=O)(=O)O)c1)c1cc(S(=O)(=O)O)c2cccnc2c1O`, 2.01% (inactive); in that of `CCN(CC)c1ccc(N=Nc2ccc(S(=O)(=O)N(C)C)cc2)c(S(=O)(=O)NCC[n+]2ccccc2)c1`, 4.36% (inactive).
The same measure, in the same setting: for `OCCN1CCN(CC/C=C2/c3ccccc3Sc3ccc(Cl)cc32)CC1` the value was -1.93% [at 26.2 µM] (inactive); for `CN1CCN(CCCN2c3ccccc3Sc3ccccc32)CC1`, -9.54% (inactive).
Regarding `C[C@]12C=CC(=O)C=C1CC[C@@H]1[C@@H]2[C@@H](O)C[C@@]2(C)[C@H]1CC[C@]2(O)C(=O)COC(=O)CCC(=O)O`, the “activation” value was 2.36% (inactive).
For the molecule `CC(O)[C@H]1CC[C@H]2[C@@H]3CC[C@@H]4C[C@@H](O)CC[C@]4(C)[C@H]3CC[C@]12C` (stereo not given in full), the “activation” value was 0.138% (inactive).
Same read-out and setting: for `O=P(O)(O)C(O)(Cc1cnc2ccccn12)P(=O)(O)O` the value was 0.943% (inactive); for `CN(C)CC/C=C1/c2ccccc2CSc2ccccc21`, -7.6% [at 26.2 µM] (inactive); for `CC(CN(C)C)CN1c2ccccc2S(=O)(=O)c2ccccc21` (stereo not given), -8.86% (inactive).
The same measure, in the same setting: for `CN1[C@@H]2CCC[C@H]1CC(NC(=O)c1nn(C)c3ccccc13)C2` (stereo not given in full) the value was -1.04% (inactive); for `COc1cc2[nH]c(C)c(CCN3CCN(c4ccccc4)CC3)c2cc1OC`, -4.33% (inactive); for `CN1CC(O)c2cc(N=NC(N)=O)c(O)cc21` (stereo not given), 0.0745% (inactive).
The same measure, in the same setting: for `C#C[C@]1(OC(C)=O)CC[C@H]2[C@@H]3CCC4=CC(=O)CC[C@@H]4[C@H]3CC[C@@]21C` the value was -6.09% (inactive); for `C=C1/C(=C\C=C2/CCC[C@]3(C)[C@@H]([C@H](C)OCCC(C)(C)O)CC[C@@H]23)C[C@@H](O)C[C@@H]1O`, -10.7% (inactive); for `CC[C@H]1OC(=O)[C@H](C)[C@@H](O[C@H]2C[C@@](C)(OC)[C@@H](O)[C@H](C)O2)[C@H](C)[C@@H](O[C@@H]2O[C@H](C)C[C@H](N(C)C)[C@H]2O)[C@](C)(O)C[C@@H](C)[C@@H]2N[C@@H](COCCOC)O[C@@H]([C@H]2C)[C@]1(C)O`, -0.956% (inactive).
Consider `CNC(C)CCC=C(C)C` (stereo not given), for which the “activation” value was -2.63% (inactive).
`Cn1nnnc1SCC1=C(C(=O)O)N2C(=O)[C@@H](NC(=O)[C@H](O)c3ccccc3)[C@H]2SC1`: the “activation” value is 1.18% [at 26.2 µM] (inactive).
As to `C[C@]12C=CC(=O)N[C@@H]1CC[C@@H]1[C@@H]2CC[C@]2(C)[C@@H](C(=O)Nc3cc(C(F)(F)F)ccc3C(F)(F)F)CC[C@@H]12`, the “activation” value is 1.1% (inactive).
On to `O=C(NOC[C@H](O)CO)c1ccc(F)c(F)c1Nc1ccc(I)cc1F`, for which the “activation” value was -1.34% (inactive).

Test system in the next assay: not listed separately
The assay can be described thus: qHTS assay to identify small molecule phospholipidosis (PLD) inducers (AID 1259344). The settings on record: HepG2 phospholipidosis, LipidTOX Red imaging, 24 h; series mostly up to 38.3 µM; PLD induction: at the top concentration. In short, it runs like this: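 Accumulated phospholipid, stained red by LipidTOX during 24 h compound treatment of HepG2 cells at 37 C, is quantified from images as pit number and intensity, normalised per cell using Hoechst-stained nuclei.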
(In general: qHTS replaces the single test concentration by a dilution series.)
Regarding `COC(=O)C1=C(C)NC(C)=C(C(=O)O[C@H]2CCN(Cc3ccccc3)C2)[C@H]1c1cccc([N+](=O)[O-])c1`, the “PLD induction” value is 2.18% (inactive).
Take `C[C@H]1C[C@H]2[C@@H]3CCC4=CC(=O)C=C[C@]4(C)[C@@]3(F)[C@@H](O)C[C@]2(C)[C@@]1(O)C(=O)CCl`: the “PLD induction” value is -3.04% (inactive).
The same measure, in the same setting: for `COc1cc(NCCCC(C)N)c2ncccc2c1` (stereo not given) the value was -0.332% (inactive); for `O=C(O)c1cc2ccccc2c(Cc2c(O)c(C(=O)O)cc3ccccc23)c1O`, -6.08% (inactive); for `COc1ccc(C(=O)Nc2ccccc2CCC2CCCCN2C)cc1` (stereo not given), 0.592% (inactive).
On the same count and under the same terms, in the case of `O=C(Nc1ccc(/C=C/c2ccc(NC(=O)c3cc(S(=O)(=O)O)c4cccnc4c3O)cc2S(=O)(=O)O)c(S(=O)(=O)O)c1)c1cc(S(=O)(=O)O)c2cccnc2c1O` it was -0.0305% [at 7.66 µM] (inactive); in that of `CCCC1([C@H](O)C/C=C/[C@H]2[C@H](O)CC(=O)[C@@H]2CCCCCCC(=O)OC)CCC1`, 0.112% [at 7.66 µM] (inactive); in that of `CCN(CC)c1ccc(N=Nc2ccc(S(=O)(=O)N(C)C)cc2)c(S(=O)(=O)NCC[n+]2ccccc2)c1`, -7.26% (inactive).
On the same count and under the same terms, for `CN1CCN(CCCN2c3ccccc3Sc3ccccc32)CC1` the value was -0.859% (inactive).
In the case of `C[C@]12C=CC(=O)C=C1CC[C@@H]1[C@@H]2[C@@H](O)C[C@@]2(C)[C@H]1CC[C@]2(O)C(=O)COC(=O)CCC(=O)O`, the “PLD induction” value was -3% (inactive).
Same read-out and setting: for `Cc1c(N)nc(C(CC(N)=O)NCC(N)C(N)=O)nc1C(=O)NC(C(=O)NC(C)C(O)C(C)C(=O)NC(C(=O)NCCc1nc(-c2nc(C(=O)NCCCN[C@@H](C)c3ccccc3)cs2)cs1)C(C)O)C(O[C@@H]1O[C@@H](CO)[C@@H](O)[C@H](O)[C@@H]1O[C@H]1O[C@H](CO)[C@@H](O)[C@H](OC(N)=O)[C@@H]1O)c1cnc[nH]1` (stereo not given in full) the value was 1.81% [at 7.66 µM] (inactive); for `O=P(O)(O)C(O)(Cc1cnc2ccccn12)P(=O)(O)O`, -2.22% (inactive); for `CC1=C(C(=O)OCCN(Cc2ccccc2)c2ccccc2)C(c2cccc([N+](=O)[O-])c2)C(P2(=O)OCC(C)(C)CO2)=C(C)N1` (stereo not given), -1.08% [at 7.66 µM] (inactive).
The same measure, in the same setting: for `CC(CN(C)C)CN1c2ccccc2S(=O)(=O)c2ccccc21` (stereo not given) the value was 10% (inactive).
On the same count and under the same terms, in the case of `CN1[C@@H]2CCC[C@H]1CC(NC(=O)c1nn(C)c3ccccc13)C2` (stereo not given in full) it was 0.352% (inactive).
With `COc1cc2[nH]c(C)c(CCN3CCN(c4ccccc4)CC3)c2cc1OC`, the “PLD induction” value is 13.6% (inactive).
On the same count and under the same terms, in the case of `CC1(S(=O)(=O)O)CC(=O)c2ccccc2C1=O` (stereo not given) it was -7.04% (inactive).
Same read-out and setting: in the case of `CN1CC(O)c2cc(N=NC(N)=O)c(O)cc21` (stereo not given) it was -1.96% (inactive); in that of `C#C[C@]1(OC(C)=O)CC[C@H]2[C@@H]3CCC4=CC(=O)CC[C@@H]4[C@H]3CC[C@@]21C`, 1.06% [at 7.66 µM] (inactive); in that of `C=C1/C(=C\C=C2/CCC[C@]3(C)[C@@H]([C@H](C)OCCC(C)(C)O)CC[C@@H]23)C[C@@H](O)C[C@@H]1O`, -2.6% (inactive).
As for `CC[C@H]1OC(=O)[C@H](C)[C@@H](O[C@H]2C[C@@](C)(OC)[C@@H](O)[C@H](C)O2)[C@H](C)[C@@H](O[C@@H]2O[C@H](C)C[C@H](N(C)C)[C@H]2O)[C@](C)(O)C[C@@H](C)[C@@H]2N[C@@H](COCCOC)O[C@@H]([C@H]2C)[C@]1(C)O`, the “PLD induction” value is 18% (inactive).
For `Cc1ccc(/C(=C\CN2CCCC2)c2cccc(/C=C/C(=O)O)n2)cc1`, the “PLD induction” value is 1.02% (inactive).
The same measure, in the same setting: in the case of `C=C1C(=C/C=C2\CCC[C@]3(C)[C@@H]([C@H](C)/C=C/[C@H](C)C(C)C)CC[C@@H]23)C[C@@H](O)C[C@@H]1O` it was -2.28% (inactive); in that of `Cn1nnnc1SCC1=C(C(=O)O)N2C(=O)[C@@H](NC(=O)[C@H](O)c3ccccc3)[C@H]2SC1`, 2.62% [at 15.5 µM] (inactive); in that of `O=C(NOC[C@H](O)CO)c1ccc(F)c(F)c1Nc1ccc(I)cc1F`, 0.423% (inactive).
